Inconclusive results are not listed. Active and inactive are the calls of the source. Unless noted, calls come from the whole dose curve; as a rule, active = well fitted curve in the direction sought with a large enough effect; inconclusive = small, poorly fitted or top-dose-only effect, or another doubt; inactive = no such curve, though single readings can be large; an effect the other way counts as inactive or inconclusive.
Experiments:
[1] = HTS Assay for Allosteric Antagonists of the Human D2 Dopamine Receptor: Hit Validation in HTRF (AID 624455);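 note: stable D1 dopamine receptor cell line scored for blocking the D1 response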
Procedure, shortened: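 Inhibition of the D1-mediated response was measured by HTRF. Cells used were a line stably expressing the D1 dopamine receptor.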

[2] = qHTS for compounds that reverse cellular toxicity of Amyloid beta (A-beta) peptide in yeast: LOPAC Validation Assay (AID 720559)
Procedure, shortened: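 Rescue of A-beta toxicity was scored as yeast growth by 600 nm absorbance after 48 hr at 30 C with compound. Normalization used DMSO (negative) and equimolar ferric chloride plus clioquinol (positive).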

[3] = qHTS for Activators of Parkin Expression: LOPAC Validation Assay (NLuc Reporter) (AID 720572)
Procedure, shortened: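 Compound effects on Parkin promoter activity were measured as NanoLuc luminescence after 24 h at 37 C. The neuronal reporter line also carried FLuc, which was read first. LOPAC compounds were tested at 7 concentrations, with normalization to DMSO (0%) and positive control (100%).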

[4] = qHTS for Activators of Parkin Expression: LOPAC Validation Assay (FLuc Reporter) (AID 720573)
Procedure, shortened: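 FLuc signal from Parkin-promoter coincidence reporter neuronal cells, normalized to DMSO and positive control (100%). Cells (1,500/well) pre-incubated 24 h, then exposed to LOPAC compounds in 7-point dose response for 24 h at 37 C, 5% CO2.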

[5] = target: T1, Hexokinase-4 (Homo sapiens) + Glucokinase regulatory protein (Homo sapiens) (UniProt P35557+Q14397); assay: qHTS assay for inhibitors of recombinant human GCK-GKRP interaction: Diaphorase-coupled assay (AID 743205)
T1 sequence (P35557 whole entry, looked up): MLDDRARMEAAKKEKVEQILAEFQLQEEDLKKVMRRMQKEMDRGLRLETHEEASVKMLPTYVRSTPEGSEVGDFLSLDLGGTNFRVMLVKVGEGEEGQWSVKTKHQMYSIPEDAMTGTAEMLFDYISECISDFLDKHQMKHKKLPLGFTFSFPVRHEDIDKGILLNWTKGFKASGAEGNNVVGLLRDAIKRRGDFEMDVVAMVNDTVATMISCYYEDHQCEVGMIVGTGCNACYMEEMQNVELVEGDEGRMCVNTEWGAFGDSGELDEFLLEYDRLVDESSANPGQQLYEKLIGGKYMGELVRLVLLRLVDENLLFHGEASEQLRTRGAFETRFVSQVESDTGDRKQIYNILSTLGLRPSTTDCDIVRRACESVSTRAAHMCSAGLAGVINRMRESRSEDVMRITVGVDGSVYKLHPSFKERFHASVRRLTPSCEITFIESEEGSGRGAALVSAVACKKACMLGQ
T1 sequence (Q14397 whole entry, looked up): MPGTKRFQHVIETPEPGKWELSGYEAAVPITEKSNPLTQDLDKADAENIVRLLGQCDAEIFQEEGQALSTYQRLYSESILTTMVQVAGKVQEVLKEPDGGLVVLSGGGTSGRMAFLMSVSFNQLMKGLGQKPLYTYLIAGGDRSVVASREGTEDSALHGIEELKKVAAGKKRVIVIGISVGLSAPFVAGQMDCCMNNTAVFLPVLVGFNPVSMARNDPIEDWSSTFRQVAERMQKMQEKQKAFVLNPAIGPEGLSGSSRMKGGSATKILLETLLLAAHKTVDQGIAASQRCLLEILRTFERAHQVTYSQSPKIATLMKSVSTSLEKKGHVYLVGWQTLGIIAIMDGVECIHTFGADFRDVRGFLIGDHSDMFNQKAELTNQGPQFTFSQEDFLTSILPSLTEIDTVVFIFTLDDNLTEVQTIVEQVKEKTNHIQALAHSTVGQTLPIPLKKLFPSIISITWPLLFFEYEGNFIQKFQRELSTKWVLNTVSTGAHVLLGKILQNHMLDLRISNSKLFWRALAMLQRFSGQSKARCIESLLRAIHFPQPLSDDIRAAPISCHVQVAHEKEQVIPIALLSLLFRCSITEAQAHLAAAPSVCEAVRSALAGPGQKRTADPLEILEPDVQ
Procedure, shortened: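 A kinetic fluorescence read (Ex 525/Em 590 nm, every minute for 30 minutes) tracked resorufin from a G6PDH-diaphorase coupled GCK reaction. It contained 10 nM GST-GCK, 10 nM FLAG-GKRP, 5 mM glucose, 0.4 mM ATP in Hepes pH 7.6. Normalized to with/without-enzyme DMSO controls.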

[6] = target: T1, Hexokinase-4 (Homo sapiens) + Glucokinase regulatory protein (Homo sapiens); assay: qHTS assay for inhibitors of recombinant human GCK-GKRP interaction: ADP-Glo assay (AID 743206)
Procedure, shortened: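 Pin-transferred compounds meet a 15 nM GST-GCK/15 nM FLAG-GKRP/2 uM S6P mix (dispense concentrations). ATP is then added to 0.4 mM final with 5 mM glucose, and the reaction runs 60 min at room temperature. ADP is quantified luminescently.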

[7] = target: T1, Hexokinase-4 (Homo sapiens) + Glucokinase regulatory protein (Homo sapiens); assay: qHTS assay for inhibitors of recombinant human GCK-GKRP interaction: HTRF assay (AID 743207)
Procedure, shortened: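 After 60 min equilibration at room temperature with anti-FLAG XL665 and anti-GST antibodies, FRET ratio (665/615 nm, excitation 320 nm) was read. Proteins: GST-GCK and FLAG-GKRP, each 5 nM, plus 2 uM S6P, pH 7.1 buffer; GCK-free wells define minimum signal.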

[8] = Natriuretic polypeptide receptor (hNpr1) antagonism - Pilot counterscreen GloSensor control cell line (AID 1347045; calls by dose curve)
Procedure, shortened: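 Control counterscreen: luciferase cGMP-biosensor HEK293 cells (no Npr1) received compound for 30 min at room temperature after GloSensor substrate loading. Luminescence was measured before and 20 min after soluble guanylyl cyclase activation by 50 uM nitroprusside.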

[9] = target: Atrial natriuretic peptide receptor 1 (Homo sapiens) (UniProt P16066); assay: Natriuretic polypeptide receptor (hNpr1) antagonism - Pilot screen (AID 1347049; calls by dose curve;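 note: HEK293 cells with hNpr1 and GloSensor cGMP luciferase stimulated by 0.1 nM hNppA; agonist-evoked cGMP luminescence read 20 min after hNppA addition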)
Chain of Atrial natriuretic peptide receptor 1 (Homo sapiens) (P16066 whole entry, looked up): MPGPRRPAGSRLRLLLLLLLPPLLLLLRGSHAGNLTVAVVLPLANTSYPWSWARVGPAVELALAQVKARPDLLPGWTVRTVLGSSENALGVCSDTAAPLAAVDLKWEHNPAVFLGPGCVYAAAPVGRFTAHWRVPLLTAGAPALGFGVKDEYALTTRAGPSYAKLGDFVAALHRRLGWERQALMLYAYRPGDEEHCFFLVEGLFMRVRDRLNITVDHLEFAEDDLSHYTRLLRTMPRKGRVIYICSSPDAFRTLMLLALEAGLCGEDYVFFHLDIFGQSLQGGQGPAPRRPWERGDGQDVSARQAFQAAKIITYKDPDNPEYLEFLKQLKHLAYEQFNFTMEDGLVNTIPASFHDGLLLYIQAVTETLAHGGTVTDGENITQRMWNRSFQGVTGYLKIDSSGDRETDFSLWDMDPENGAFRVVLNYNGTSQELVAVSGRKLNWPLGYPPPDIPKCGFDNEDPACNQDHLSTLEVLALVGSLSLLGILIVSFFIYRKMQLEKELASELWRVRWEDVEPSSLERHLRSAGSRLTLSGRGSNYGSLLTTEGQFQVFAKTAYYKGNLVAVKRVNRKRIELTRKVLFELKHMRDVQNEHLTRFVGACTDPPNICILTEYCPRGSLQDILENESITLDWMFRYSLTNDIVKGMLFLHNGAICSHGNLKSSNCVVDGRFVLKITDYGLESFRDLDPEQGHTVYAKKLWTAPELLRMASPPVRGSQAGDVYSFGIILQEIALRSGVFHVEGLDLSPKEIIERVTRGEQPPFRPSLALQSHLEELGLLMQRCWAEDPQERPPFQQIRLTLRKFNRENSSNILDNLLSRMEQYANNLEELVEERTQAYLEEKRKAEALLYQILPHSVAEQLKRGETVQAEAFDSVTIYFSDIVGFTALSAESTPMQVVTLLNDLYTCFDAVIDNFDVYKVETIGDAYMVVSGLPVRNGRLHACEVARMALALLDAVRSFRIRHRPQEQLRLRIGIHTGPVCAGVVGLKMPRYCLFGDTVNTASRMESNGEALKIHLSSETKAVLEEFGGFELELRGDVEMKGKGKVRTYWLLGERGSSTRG
Procedure, shortened: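 Receptor antagonism read as cGMP-dependent luminescence in hNpr1/pGS-40F HEK293 cells: pre-read after 30 min compound exposure, post-read 20 min after hNppA agonist at 0.1 nM final, all at room temperature, protected from light; A-71915 titration as control.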

[10] = target: T2, Tyrosine-protein phosphatase non-receptor type substrate 1 (Homo sapiens) + Leukocyte surface antigen CD47 (Homo sapiens) (UniProt P78324+Q08722); assay: CD47-SIRPalpha protein protein interaction - LANCE assay qHTS validation (AID 1347057; active = well fitted curve in the direction sought with a large enough effect in the signal ratio, with a control signal flat, not every such curve was filed as active; the % refers to the signal ratio)
T2 sequence (P78324 whole entry, looked up, the tested form may be a part): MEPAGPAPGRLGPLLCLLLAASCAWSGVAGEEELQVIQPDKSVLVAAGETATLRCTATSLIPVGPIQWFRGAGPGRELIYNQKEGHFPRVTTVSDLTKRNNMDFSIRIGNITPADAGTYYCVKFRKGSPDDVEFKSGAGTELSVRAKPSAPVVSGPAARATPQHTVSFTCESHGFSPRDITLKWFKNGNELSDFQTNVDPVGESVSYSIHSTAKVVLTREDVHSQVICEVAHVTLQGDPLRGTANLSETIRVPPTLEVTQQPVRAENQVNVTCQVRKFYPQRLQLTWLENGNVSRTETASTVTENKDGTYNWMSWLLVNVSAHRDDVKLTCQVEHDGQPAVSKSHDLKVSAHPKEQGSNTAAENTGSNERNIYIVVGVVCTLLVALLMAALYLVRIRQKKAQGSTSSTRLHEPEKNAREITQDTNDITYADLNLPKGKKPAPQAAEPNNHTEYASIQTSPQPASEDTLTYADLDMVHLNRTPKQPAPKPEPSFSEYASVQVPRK
T2 sequence (Q08722 whole entry, looked up, the tested form may be a part): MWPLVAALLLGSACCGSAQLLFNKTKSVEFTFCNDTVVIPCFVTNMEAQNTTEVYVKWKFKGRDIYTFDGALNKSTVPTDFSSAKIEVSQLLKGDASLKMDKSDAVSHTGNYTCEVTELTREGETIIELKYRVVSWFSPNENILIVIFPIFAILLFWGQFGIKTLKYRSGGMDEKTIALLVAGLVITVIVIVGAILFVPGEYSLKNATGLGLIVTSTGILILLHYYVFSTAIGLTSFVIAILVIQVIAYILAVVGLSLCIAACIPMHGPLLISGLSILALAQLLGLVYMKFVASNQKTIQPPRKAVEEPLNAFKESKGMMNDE
Procedure, shortened: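 Inhibition of soluble CD47/SIRPalpha ectodomain association by titrated compounds, measured as 665/615 nm time-resolved FRET ratio after sequential 30 min room-temperature incubations.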

[11] = target: T2, Tyrosine-protein phosphatase non-receptor type substrate 1 (Homo sapiens) + Leukocyte surface antigen CD47 (Homo sapiens); assay: CD47-SIRPalpha protein protein interaction - HTRF assay qHTS validation (AID 1347058; active = well fitted curve in the direction sought with a large enough effect in the signal ratio, not every such curve was filed as active; the % refers to the signal ratio)
Procedure, shortened: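 Soluble extracellular domains (6His-CD47, Avi-tag-biotinylated SIRPalpha) in PBS pH 7.4 with 0.05% IGEPAL CA-630. Compounds were preincubated 30 min at RT with CD47 and anti-His-Eu, then SIRPalpha and SAV-XL665 were added. TR-FRET 665/615 ratio.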

[12] = target: T2, Tyrosine-protein phosphatase non-receptor type substrate 1 (Homo sapiens) + Leukocyte surface antigen CD47 (Homo sapiens); assay: CD47-SIRPalpha protein protein interaction - Alpha assay qHTS validation (AID 1347059);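 note: bead proximity luminescence from CD47 binding SIRPalpha after compound preincubation with SIRPalpha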
Procedure, shortened: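 AlphaScreen signal between CD47-His (12.5 nM) and biotin-SIRPalpha (25 nM) soluble extracellular domains, bead-captured via Ni-NTA and streptavidin. Compounds, in 7-point titrations, met SIRPalpha 30 min before CD47; PBS pH 7.4 with 0.05% IGEPAL.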

[13] = target: Parathyroid hormone/parathyroid hormone-related peptide receptor (Homo sapiens) (UniProt Q03431); assay: qHTS for PTHR1 Agonists: Optimization Screen against the NCGC LOPAC library (AID 1347079);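 note: GloSensor cAMP luminescence in HEK-293 GP2 cells expressing human PTHR1 with IBMX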
Chain of Parathyroid hormone/parathyroid hormone-related peptide receptor (Homo sapiens) (Q03431 whole entry, looked up): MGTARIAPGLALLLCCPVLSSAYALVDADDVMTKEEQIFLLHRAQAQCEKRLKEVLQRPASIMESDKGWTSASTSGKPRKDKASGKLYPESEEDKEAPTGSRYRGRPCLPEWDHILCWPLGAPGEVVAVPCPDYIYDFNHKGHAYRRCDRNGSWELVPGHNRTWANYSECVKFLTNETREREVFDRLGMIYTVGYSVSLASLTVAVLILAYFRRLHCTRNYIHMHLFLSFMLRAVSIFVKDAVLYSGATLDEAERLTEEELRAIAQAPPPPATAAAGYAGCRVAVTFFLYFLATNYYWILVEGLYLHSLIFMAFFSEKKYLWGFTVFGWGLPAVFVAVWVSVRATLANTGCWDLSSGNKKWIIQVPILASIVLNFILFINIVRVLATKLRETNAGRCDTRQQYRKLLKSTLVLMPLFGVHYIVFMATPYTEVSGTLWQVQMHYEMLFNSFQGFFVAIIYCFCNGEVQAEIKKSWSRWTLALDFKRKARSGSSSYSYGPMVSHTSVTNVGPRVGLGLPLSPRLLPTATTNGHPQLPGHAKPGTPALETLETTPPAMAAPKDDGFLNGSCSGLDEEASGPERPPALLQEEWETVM
Procedure, shortened: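 HEK-293 GP2 cells, PTHR1 + GloSensor cAMP; 3000 cells/well, o/n. Luciferin + IBMX 0.5mM each (stock), 1 hr 37C. Cpd titration, 1 hr 37C. Lum after 15 min RT. Ctrl M-PTH(1-15) top 10uM.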

[14] = target: N-terminal Xaa-Pro-Lys N-methyltransferase 1 (Homo sapiens) (UniProt Q9BV86); assay: qHTS Assay for Inhibitors of N-terminal methyltransferase 1 (NTMT1): LOPAC validation of the NTMT1 SAHH-coupled ThioGlo3 Assay (AID 1347143);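 note: SAH from peptide methylation measured as thiol fluorescence via SAHH coupling and ThioGlo3; potency is the fitted concentration of half-maximal effect; nearly all actives have a fitted effect of over 70% in size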
Procedure, shortened: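 NTMT1 125nM + cpds (various conc.), 1 min RT; add SAM 100uM/SAHH 10uM/ThioGlo3 15uM (addition mix). SAHH-coupled thiol detection, Ex340/Em450, t0 and 30 min RT; signal normalized to background. LOPAC 1280-cpd pilot.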

[15] = qHTS to identify inhibitors of the type 1 interferon - major histocompatibility complex class I in skeletal muscle: primary screen against the NCATS LOPAC collection (AID 1347405);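 note: lytic HiBiT luminescence reporting HLA-B protein level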
Procedure, shortened: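 After 24 h at 37 C with compounds (7-point, 1:4.3 dilutions, 46 uM top final) plus 4 ng/ml IFN-beta, luminescence from lytic HiBiT detection was measured. HLA-B*08:01 in C25cl48 myoblasts carried an endogenous C-terminal HiBiT tag; medium lacked dexamethasone.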

[16] = qHTS for inhibitors of adenylyl cyclases using a fission yeast platform: a pilot screen against the NCATS LOPAC library (AID 1347410)
Procedure, shortened: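 GFP from fbp1-GFP reporter, read by Acumen laser cytometry, indicates AC inhibition in fission yeast expressing AC9, GNAS and PDE4D2. Cells grown 18 h in the dark at 30C with compounds, final up to 57 uM.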

[17] = target: Single-stranded DNA cytosine deaminase (Homo sapiens) (UniProt Q9GZX7); assay: Validation qHTS assay for inhibitors of Activation Induced Cytidine Deaminase (AID): AID signal (AID 1347429)
Chain of Single-stranded DNA cytosine deaminase (Homo sapiens) (Q9GZX7 whole entry, looked up): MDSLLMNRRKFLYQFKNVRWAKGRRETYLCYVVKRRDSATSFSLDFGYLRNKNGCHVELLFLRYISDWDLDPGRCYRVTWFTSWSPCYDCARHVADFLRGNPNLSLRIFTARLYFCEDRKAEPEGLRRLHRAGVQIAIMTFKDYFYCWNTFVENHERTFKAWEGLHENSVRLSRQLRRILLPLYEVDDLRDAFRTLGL
Procedure, shortened: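 Compounds (final up to 114 uM) preincubated with AID plus UDG; 250 nM DJC20/DJC23 substrate mix (4x stock) added, 4 hr at room temperature, then NaOH, 30 min. Read 1 fluorescence at 540 nm excitation, 590 nm emission.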

[18] = target: Calcium and integrin-binding protein 1 (Homo sapiens) (UniProt Q99828); assay: Validation qHTS for Identification of Calcium Integrin Binding protein 1 (CIB1) Competitor (AID 1508618)
Chain of Calcium and integrin-binding protein 1 (Homo sapiens) (Q99828 whole entry, looked up): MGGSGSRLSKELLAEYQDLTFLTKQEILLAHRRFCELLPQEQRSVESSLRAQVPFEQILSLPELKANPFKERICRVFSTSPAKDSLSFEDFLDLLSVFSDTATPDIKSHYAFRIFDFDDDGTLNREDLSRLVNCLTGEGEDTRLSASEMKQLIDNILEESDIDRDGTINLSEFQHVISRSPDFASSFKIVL
Procedure, shortened: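 Fluorescence polarization with 1 uM CIB1-GST and 100 nM FITC-alphaIIb peptide in HEPES pH 7.4, NaCl, 5 mM CaCl2, Tween20. Compounds at up to 114 uM final, preincubated with protein 15 min; read after 15 min more at RT.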

[19] = Primary qHTS for small molecule stabilizers of the endoplasmic reticulum resident proteome: Secreted ER Calcium Modulated Protein (SERCaMP) assay (AID 1508630)
Procedure, shortened: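 The SH-SY5Y reporter protocol was run at 3 concentrations up to 38.3 uM (primary) or 11 concentrations (follow-up): 16 h compound, 100 nM thapsigargin for 4 h, then extracellular luciferase luminescence.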

Papain (Carica papaya) = Papain (Carica papaya) (UniProt P00784); assay: Primary qHTS assay for inhibitors of the protease papain (AID 1645873);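 note: papain turnover of Z-FR-AMC read as the AMC fluorescence gain over 10 min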
Chain of Papain (Carica papaya) (P00784 whole entry, looked up): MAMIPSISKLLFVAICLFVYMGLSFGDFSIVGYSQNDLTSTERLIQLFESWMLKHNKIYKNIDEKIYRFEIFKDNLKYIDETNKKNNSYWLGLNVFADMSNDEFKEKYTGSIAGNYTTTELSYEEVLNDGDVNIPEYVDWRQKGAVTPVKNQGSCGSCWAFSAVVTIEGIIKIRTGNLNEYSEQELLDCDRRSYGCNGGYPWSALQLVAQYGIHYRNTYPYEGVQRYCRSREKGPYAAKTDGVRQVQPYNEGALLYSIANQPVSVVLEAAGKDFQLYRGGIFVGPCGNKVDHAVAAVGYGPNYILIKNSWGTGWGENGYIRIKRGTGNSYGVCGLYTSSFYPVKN

[20] = target: Catechol O-methyltransferase (Homo sapiens) (UniProt P21964); assay: Confirmatory Screen for Target Class Profiling of Small Molecule Inhibitors of Methyltransferases (AID 1745852; calls by dose curve); details: MTase-Glo luminescence, SAH detection, recombinant enzyme; measured here: COMT max response; stronger effect = lower value
Chain of Catechol O-methyltransferase (Homo sapiens) (P21964 whole entry, looked up): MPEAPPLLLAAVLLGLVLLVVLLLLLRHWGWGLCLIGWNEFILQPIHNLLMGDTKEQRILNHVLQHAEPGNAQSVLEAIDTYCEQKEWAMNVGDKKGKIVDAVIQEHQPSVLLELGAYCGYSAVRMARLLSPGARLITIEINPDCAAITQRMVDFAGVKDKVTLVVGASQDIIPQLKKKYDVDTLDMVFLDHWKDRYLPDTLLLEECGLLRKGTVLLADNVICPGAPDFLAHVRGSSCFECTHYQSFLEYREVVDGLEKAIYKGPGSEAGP

[21] = target: Guanidinoacetate N-methyltransferase (Homo sapiens) (UniProt Q14353); assay: as above; details: activity change, negative = inhibition: at 57.3 µM (top of the series) unless noted
[22] = target: Nicotinamide N-methyltransferase (Homo sapiens) (UniProt P40261); assay: as above; details: MTase-Glo luminescence, SAH detection, recombinant enzyme; measured here: NNMT max response; stronger effect = lower value
Chain of Nicotinamide N-methyltransferase (Homo sapiens) (P40261 whole entry, looked up): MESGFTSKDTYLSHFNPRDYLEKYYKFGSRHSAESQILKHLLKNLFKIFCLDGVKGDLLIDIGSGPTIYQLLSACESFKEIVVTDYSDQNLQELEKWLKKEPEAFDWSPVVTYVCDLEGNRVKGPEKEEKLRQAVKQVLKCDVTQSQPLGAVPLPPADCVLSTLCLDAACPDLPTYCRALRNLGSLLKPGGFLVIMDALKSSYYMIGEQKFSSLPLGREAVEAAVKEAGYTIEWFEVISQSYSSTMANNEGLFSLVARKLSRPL

[23] = target: Phenylethanolamine N-methyltransferase (Homo sapiens) (UniProt P11086); assay: as above; details: MTase-Glo luminescence, SAH detection, recombinant enzyme; measured here: PNMT max response; stronger effect = lower value
[24] = target: Metallo-beta-lactamase type 2 (Klebsiella pneumoniae) (UniProt C7C422); assay: qHTS to identify inhibitors of the New Delhi Metallo-beta-lactamase (NDM): assay validation screen against the NCATS LOPAC Collection (AID 1794843);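 note: nitrocefin turnover by NDM-1 measured as 485 nm absorbance at plateau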
Procedure, shortened: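 NDM-1 at 2 nM final in 50 mM HEPES pH 7.0, 1 uM ZnSO4, 0.01% Tween20, preincubated with LOPAC compounds pinned in DMSO; 50 uM nitrocefin (stock) added. Hydrolysis read as absorbance at 485 nm in the plateau phase.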

[25] = target: Glutathione peroxidase 1 (Homo sapiens) (UniProt P07203); assay: Primary qHTS Assay for Inhibitors of Recombinant Selenoprotein Glutathione Peroxidase 1 (GPX1) (AID 1845191); note: nearly all actives have a fitted effect of over 65% in size
Procedure, shortened: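 NADPH consumption tracked by fluorescence at 340/450 nm between t=0 and t=15 min, room temperature. Final mix: 10 nM GPX1, 100 nM glutathione reductase, 1 mM GSH, 0.5 mM NADPH, 0.5 mM cumene hydroperoxide, 0.01% BSA; 30 min compound–enzyme preincubation.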

[26] = target: Phospholipid hydroperoxide glutathione peroxidase GPX4 (Homo sapiens) (UniProt P36969); assay: Primary qHTS Assay for Inhibitors of Recombinant Selenoprotein Glutathione Peroxidase 4 (GPX4) (AID 1845192); details: outcome: dose series up to 50 µM unless noted; note: nearly all actives have a fitted effect of over 65% in size
Procedure, shortened: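 NADPH consumption followed by fluorescence at 340/450 nm, t=0 and after 15 min at room temperature. Reaction started with cumene hydroperoxide (0.5 mM final) after 30 min compound–GPX4 preincubation; final 200 nM GPX4, 100 nM GR, 1 mM GSH, 0.5 mM NADPH.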

CN1C2CCCC1CC(NC(=O)c1nn(C)c3ccccc13)C2 (configuration not stated)
active: Potency [14] 56.2 µM
0.961%: activity [22]
4.07%: activity [23]
inactive: outcome [1] | outcome [2] | outcome [3] | Potency [4] | outcome [5] | outcome [6] | outcome [7] | Potency [8] | Potency [9] | outcome [10] | outcome [11] | Potency [12] | outcome [13] | Potency [15] | outcome [16] | Potency [17] | outcome [18] | Potency [19] | Potency (Papain (Carica papaya)) | Potency [24] | Potency [25] | Potency [26]
5.2%: activity change, negative = inhibition [21]
1.32%: activity [20]

Reference: PubChem BioAssay (NCATS)
